# HCMV inh = inhibitors of human cytomegalovirus. activity change, negative = inhibition, % at 57.5 µM. AID 1259415. HFF cells, HCMV-luciferase reporter, 72 h; hits give low values. 410,000 tested, 4.5% active; in the data active = activity change below about -60%; inconclusive = no clear call, values can overlap the other calls; inactive = above about -39%; also: % is scaled to controls: 0 for no effect and ±100 for the full control effect
#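 HFF cells seeded 16 h at 37C, treated with compounds, infected with luciferase-reporter HCMV at MOI 1 PFU/cell; luciferase read at 72 h post infection, normalized to buffer-only and Salinomycin controls.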
# Shiga inhibitor = blocks Shiga toxin action in Vero cells; Vero cells, Shiga toxin protein synthesis inhibition reporter; inhibition, % at 38.7 µM; 290,000 tested, 9.2% active; AID 2315; in the data active = inhibition mostly above about 28%, no sharp cut-off; inactive = mostly below about 43%; also: 0% is about no effect
# CHX counter = affects cycloheximide protein synthesis inhibition readout, counter-screen; cell reporter, cycloheximide protein synthesis inhibition counterscreen; max response, %; 300,000 tested, 12% active; AID 2314; in the data active = max response mostly above about 13%, no sharp cut-off; inactive = mostly below about 14%; also: read at 38.3 µM for the half of the compounds with a filed dose; 0% is about no effect
# Pf growth 96h = P. falciparum growth inhibition at 96 hour, primary screen for plastid delayed-death inhibitors; P. falciparum luciferase reporter growth, 96 h; Potency, µM (doses to about 28.7 µM), for inactives: at the top dose activity change, negative = inhibition, most hits filed as inhibitors; 320,000 tested, 6.9% active; also: potency is read from the fitted curve at half-maximal effect; % is scaled to controls: 0 for no effect and ±100 for the full control effect
#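 Two-generation exposure (96 h) targets delayed-death phenotype. Reporter parasites carrying integrated firefly luciferase, in red cells at 2% hematocrit and 0.05% parasitemia final, kept at 37 C, 5% CO2; luminescence loss indicates inhibition.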
# Pf growth 48h = P. falciparum growth inhibition at 48 hours (one generation) | P. falciparum luciferase growth in erythrocytes, 48 h | Potency, µM (highest dose often 28.7 µM), for inactives: at the top dose activity change, negative = inhibition, hits mostly inhibitors | 310,000 tested, 5.9% active | AID 504832; also: potency is read from the fitted curve at half-maximal effect; % is scaled to controls: 0 for no effect and ±100 for the full control effect
#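 First compound was added to culture medium, then infected red cells at 0.1% parasitemia and 2% hematocrit (final). After incubation at 37 C under 5% CO2, luciferase detection reagent was dispensed and light output recorded.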
# An asterisk follows results filed as active; i = inactive; ? = inconclusive; / = no result given; [ ] = another dose, or the depositor's remark. Most compounds without a hit are left out; they make up all but 20% or so of the library. Unless noted, calls follow the shape of the dose curve; as a rule, active = well fitted inhibition curve with a large enough effect; inconclusive = small, poorly fitted or top-dose-only effect, or another doubt; inactive = no such curve, though single readings can be large or run the other way.
SMILES,HCMV inh,Shiga inhibitor,CHX counter,Pf growth 96h,Pf growth 48h
CCN(CC)S(=O)(=O)c1ccc2c(c1)nc(CN(C)C(=O)Nc1ccc(C)c(F)c1)n2C,-4.1,/,/,/,/
O=C(c1ccc2c(c1)OCO2)N(CC1CCCO1)C1(C(=O)NC2CCCC2)CCCCC1 (centres undefined),-21.1,-7.4,-1.4,?,11.7µM*
Cc1ccc(NC(=O)Cn2cc(S(=O)(=O)c3ccc(F)cc3)c(=O)c3cc4c(cc32)OCO4)cc1,-3.6,/,/,/,/
O=C(CSCc1ccccc1)Nc1ccc(F)cc1F,-2.4,49.0*,21.0*,18.4%,16.6%
C/C(=N\NC(=O)c1ccc(CSc2nncn2C)cc1)c1cccs1,-17.3,106.6*,28.4*,9.7%,0.0%
O=C1CSC(=Nc2ccccc2Cl)N1,16.6,23.2,16.5*,38.1%,12.2%
CN(c1cccc(NC(=O)Nc2cccc(Cl)c2)c1)S(C)(=O)=O,34.9,94.0*,36.6*,1.9%,56.7%
O=C(Nc1ccc(C(=O)N2CCCC2)cc1)c1ccc(F)cc1Cl,-18.7,12.8,10.9,46.1%,-1.0%
O=C(Nc1ccsc1C(=O)O)c1cccc(Oc2ccccc2)c1,32.1,52.8,13.6*,152.7%,120.7%
CCOC(=O)[C@H]1[C@H]2COc3ccc(OC)cc3[C@@H]2N2C(=O)c3cc(OC)ccc3NC(=O)[C@@]12C,-15.2,/,/,?,10.4µM*
Cc1ccnc(SC2CC(=O)N(c3ccc(Cl)cc3)C2=O)n1 (centres undefined),-0.1,-5.9,-2.9,-13.3%,4.4%
CCC(C(=O)NC1CC1)n1nc(C)c2c(C)n(-c3ccccc3)nc2c1=O (centres undefined),-7.3,-5.7,-4.5,?,-9.7%
COc1ccc2c(c1)[C@@]13CCC=C[C@H]1[C@@H](C2)NCC3,27.6,/,/,-6.4%,11.7µM*
Clc1ccc(-c2cnc3n2CCC3)cc1,-19.8,36.9,16.7,-32.2%,?
CC(O)(c1cccnc1)c1nc(/C=C/c2ccccc2)cs1 (centres undefined),-82.6*,/,/,/,/
CC(C)CC(=O)NC(=S)Nc1ccc(CN2CCOCC2)cc1,26.5,33.4*,11.0,?,-2.3%
CCOC(=O)c1[nH]c2ccc(OC)cc2c1NC(=S)N1CCN(c2cccc(C)c2C)CC1,-11.8,26.9,16.6*,-27.3%,?
CCOC(=O)c1c(C)[nH]c(C(=O)NNC(=O)c2ccccc2)c1C,194.8,88.8*,30.7*,277.4%,145.8%
O=C(c1ccccc1)c1ccc(OCCCN2CCCC2)cc1,-6.8,43.7*,27.6*,0.0%,8.8%
O=C(Nc1c(Cl)cccc1Cl)c1cc(-c2ccco2)on1,-14.6,20.9,14.6,67.8%,-24.3%
COc1ccc(C2c3c(ncn(CCCN4CCOCC4)c3=N)Oc3ccc4ccccc4c32)cc1OC (centres undefined),-11.8,9.4,-0.9,1.85µM*,4.15µM*
Cc1ccc(NC(=O)c2ccc3nc[nH]c3c2)cc1C,61.9,74.1*,45.5*,84.2%,119.9%
CCCn1c(O)c(N=NC(=O)c2cccnc2)c2cc(Br)ccc21,-30.8,-8.6,4.0,5.86µM*,5.86µM*
CCN(Cc1cnn(C)c1)C(=O)c1ccc2nc(Cc3ccccc3F)oc2c1,-19.0,/,/,/,/
Cc1ccc(Cc2nnc3n(-c4ccccc4)nc(C(=O)c4ccccc4)n3c2=O)cc1,?,-1.8,-3.6,13.1µM*,13.1µM*
SMILES,HCMV inh,Shiga inhibitor,CHX counter,Pf growth 96h,Pf growth 48h
CN(C(=O)c1ccc(OC2CCN(CCc3ccccc3)CC2)cc1)C1CCOC1 (centres undefined),-25.3,-23.5,-2.9,?,-5.3%
O=C(Cc1cccc2ccccc12)N/N=C/c1ccc(OC(=O)/C=C/c2ccco2)cc1,?,14.2,-2.2,?,11.7µM*
CCCNC(=O)C1(C)CCCN(C(=O)C2(c3ccc(Cl)cc3)CCCC2)C1 (centres undefined),-6.3,/,/,/,/
CN[C@@H]1[C@H](O[C@@H]2O[C@H](C)[C@@](O)(CO)[C@H]2O[C@H]2[C@H](O)[C@H](O)[C@H](N=C(N)N)[C@@H](O)[C@@H]2N=C(N)N)O[C@@H](CO)[C@H](O)[C@H]1O,/,-16.9,13.3,/,/
Cc1ccc(C)c(NCC(=O)c2ccc(Cl)cc2)c1,-38.7,10.7,-2.0,-9.0%,?
Cc1ccc(NC(=O)N2CCN(C)CC2)cc1NC(=O)N1CCN(C)CC1,-4.9,48.9,11.7*,42.4%,27.5%
COc1ccccc1OCc1csc(N)n1,-22.7,31.6,5.1,6.3%,50.7%
Clc1ccc(CNc2nc(CN3CCOCC3)nc3scc(-c4ccccc4)c23)cc1,-20.5,-2.4,0.8,3.7µM*,?
CC(=O)N(c1ccc(Cl)cc1)c1cn(C(C)=O)c2ccccc12,72.2,5.2,-7.4,-21.9%[5.75 µM],-1.7%
c1ccc(CCc2nc3ccccc3[nH]2)cc1,-20.3,78.2*,40.8*,5.86µM*,83.3%
Cc1ccc(S(=O)(=O)c2c(N)n(/N=C/c3ccco3)c3nc4ccccc4nc23)cc1C,?,-12.4,-8.5,3.29µM*,2.08µM*
CC(C)(C)OC(=O)NCc1ccc(CNC(=O)c2[nH]cnc2C(=O)N[C@@H](Cc2ccccc2)C(=O)OCc2ccccc2)cc1,38.2,-0.6,-1.8,3.29µM*,?
Cc1ccc(C)[n+](CC(=O)N2CCCCC2)c1,22.2,-5.2,-2.9,-11.0%,85.5%[1.15 µM]
CC(C)CC1c2[nH]c3ccccc3c2CCN1C(=O)c1cnccn1 (centres undefined),2.0,75.7*,51.3*,?,?
COc1ccc(-c2cc3ccccc3oc2=O)cc1NC(=O)c1ccc(Br)o1,-26.5,9.4,13.6,-2.1%,16.7%
CC1=NN(C(N)=S)C(=O)C1N=Nc1ccc(Cl)cc1Cl (centres undefined),129.5,76.6*,25.4*,?,?
CN1C(=O)NC(NC(=O)c2cccs2)(C(F)(F)F)C1=O (centres undefined),-19.7,-14.0,-1.2,306.2%,13.6%
O=C(Nc1cccc(S(=O)(=O)N2CCCCC2)c1)c1ccco1,0.0,/,/,?,?
CCOC(=O)[C@H]1[C@H]2COc3ccc(OC)cc3[C@@H]2N2C(=O)c3cc(F)c(F)cc3NC(=O)[C@@]12C,-19.3,/,/,?,?
Cc1cc(C)c(C(=O)COC(=O)c2cccnc2Cl)c(C)c1,17.6,89.9*,56.2*,9.5%,-20.4%
Nc1cccc(CCc2nc3cc4ccccc4cc3[nH]2)c1,145.5,35.8*,22.1*,?,203.0%
COc1cc(Cl)c(C)cc1NC(=O)CSc1nnc(CCC(=O)O)c(=O)[nH]1,-18.6,7.4,-1.6,110.7%,11.6%
O=C(NCc1ccccn1)c1ccc2c(=O)n3nc(Nc4ccccc4)sc3nc2c1,8.6,-6.6,-3.3,?,11.6%
Cc1cc(/C=C2/NC(=O)NC2=O)c(C)n1-c1ccccn1,63.3,18.5,19.0*,9.28µM*,9.8%
CC1CCN(CCCNC(=O)C2CCC(CNS(=O)(=O)c3ccccc3)CC2)CC1 (centres undefined),?,-3.7,-2.8,11.7µM*,21.0%
O=C(Nc1nccs1)c1ccc(-c2ccc(F)cc2)o1,4.5,94.8*,40.9*,0.0%,47.8%
O=C(Cc1ccc(Cl)cc1)Nc1ccc(-c2cc3ccccc3oc2=O)c(Cl)c1,-36.9,-5.5,8.4,14.5%,?
O=C(CSc1ncnc2nc[nH]c12)c1ccc([N+](=O)[O-])cc1,27.3,-1.9,1.5,?,?
